Measurements reported in PubChem BioAssay (EPA / NIEHS).
The source made the active and inactive calls. The calls were made as follows: active = hit-call score of the fitted dose curve at least 0.9, where 1 is the maximum; inactive = score below 0.9.

read-out: Transforming Growth Factor (TGFA), TGFA (gene 7039); test: LTEA_HepaRG_TGFA: Life Technologies and Expression Analysis (LTEA) Assay for Transforming Growth Factor (TGFA) using HepaRG (AID 2283532); conditions: mRNA level, 48 h; actives raise or lower the signal
Experimental: LTEA_HepaRG is a cell based, multiplexed-readout assay that uses HepaRG, a human liver cell line, with measurements taken at 48 hours after chemical dosing on a 96-well plate.LTEA_HepaRG_TGFA is one of 102 assay component(s) measured in the LTEA HepaRG cell culture assay. It is a marker of Cell proliferation, survival, death.Data from the assay component LTEA_HepaRG_TGFA was analyzed into 1 endpoint. This assay endpoint, LTEA_HepaRG_TGFA, was analyzed with bidirectional fitting relative to DMSO as the negative control and baseline of activity. Using a type of inducible reporter, measures of mRNA induction for gain or loss-of-signal activity can be used to understand regulation of transcription factor activity. To generalize the intended target to other relatable targets, this assay endpoint is annotated to the growth factor intended target family, where the subfamily is EGF-like domain.
A total of 1060 chemcials from the ToxCast library were tested in eight-point concentration-response experiments. Cell culture and cytotoxicity assays were conducted at Thermo Fisher Scientific's Custom Services facility (Madison, WI). A single lot of human HepaRG cells (Thermo Fisher Scientific, Frederick, MD) was used for the cell culture experiments. 96-well format collagen type I coated plates of human HepaRG cells were prepared using established methods. Briefly, cryopreserved HepaRG cells were thawed, plated at a density of approximately 100,000 cells/well in HepaRG Thaw, Plate, and General Purpose media (HPRG770, Thermo Fisher Scientific), and incubated for 48 hours. 0.5% DMSO was selected as vehicle control to balance the requisite need of DMSO in HepaRG cultures to maintain differentiation (for example, baseline metabolism, proportions of hepatocytes vs. cholangiocytes), while enabling further hepatic receptor pathway activation (for example, PXR and CAR) in response to chemical exposure. 48 hours after plating, the culture medium was replaced with HepaRG Serum-Free Incudtion Media. Cells were exposed to each test chemical in duplicate and maintained in CO2 incubators for another 48 hours. Chemical plates were thawed to room temperature and 200x concentrations of treatment groups were prepared. 8-point conentration-reponse curves were made with the highest exposure at 100 uM, followed by half-log dilutions, all in 0.5% DMSO. Each test plate contained variouse controls, induction positive controls (1mM phenobarbital), cytotoxicity positive controls ([…] aflatoxin B1), vehicle controls (0.5% DMSO), and total lysis controls (0.5% DMSO). Cell morphology images were taken using an Essen IncuCyte FLR automated microscope, with six 96-well plates imaged in about 24 minutes. Images were captured and exported and JPEG files. Spent culture media was transfered to black-well plates for the LDH assay, and remaining media was sorted at -80 C for later use. Cells were treated with RLT buffer and frozen until shipped for gene expression analysis. Total RNA was isolated from the cell suspension in 75 uL of Buffer RLT (Qiagen, Germantown, MD 20874) by Quintiles/Expression Analysis (Durham, NC) using a custom isolation procedure. Total RNA from each plate well was transferred to a preamplification plate. Fluidigm's 96.96 Dynamic ArrayTM (Fluidigm, Amsterdam, the Netherlands) technology was used for gene expression analyses by quantitative reverse transcription polymerase chain reaction (qRT-PCR, performed by Quintiles/Expression Analysis, Durham, NC)89. Standard TaqManTM Assays (Applied Biosystems/ThermoFisher Scientific, Foster City, CA) were used to assess the expression of 93 genes selected based on their selectivity and sensitivity to important hepatic receptors known to be modulated by environmental chemicals; importance in human hepatocyte functionality; and hepatotoxicity. […]

Q: Which outcome does the source give for `Nn1cnnc1` here?
A: inactive

Q: With `CCCCCCCCCC[N+](C)(C)CCCCCCCCCC` as the compound, how does the outcome read?
A: inactive

Q: `ClC1=C(Cl)[C@]2(Cl)[C@@H]3[C@@H]4C[C@@H]([C@H]5O[C@@H]45)[C@@H]3[C@@]1(Cl)C2(Cl)Cl` was tested. Which outcome did it give?
A: inactive

Q: With `CCCCCCOC(=O)c1ccccc1C(=O)OCCCCCC` as the compound, how does the outcome read?
A: inactive

Q: Which outcome does the source give for `CC(C)(c1ccccc1)c1ccc(O)cc1` here?
A: inactive

Q: Which outcome does the source give for `Cc1ccccc1CO[C@@H]1C[C@@]2(C(C)C)CC[C@]1(C)O2` here?
A: inactive

Q: For `C1CC2OC2CC1C1CO1` (stereo not given), which outcome is on record?
A: inactive

Q: Which outcome does the source give for `ClC1=C(Cl)[C@]2(Cl)[C@@H]3[C@H]4C[C@H]([C@@H]5O[C@H]45)[C@@H]3[C@@]1(Cl)C2(Cl)Cl` here?
A: inactive

Q: With `c1ccc(-c2ccccc2)cc1` as the compound, how does the outcome read?
A: inactive

Q: With `CC1=C2C[C@H]3[C@@H](CC=C4C[C@@H](O)CC[C@@]43C)[C@@H]2CC[C@]12O[C@@H]1C[C@H](C)CN[C@H]1[C@H]2C` as the compound, how does the outcome read?
A: inactive

Q: Which outcome does the source give for `CCC(=O)O[C@H]1CC[C@H]2[C@@H]3CCC4=CC(=O)CC[C@]4(C)[C@H]3CC[C@]12C` here?
A: inactive

Q: Which AC50 does the source give for `CO/C=C(/C(=O)OC)c1ccccc1COc1cccc(C(F)(F)F)n1` here?
A: 10.6 µM (active)

Q: How did the outcome turn out when `Clc1ccc(Cl)cc1` was run?
A: inactive

Q: For `Cc1cc2c3c(c1)C(c1ccccc1)=N[C@@H](NC(=O)c1ccncc1)C(=O)N3CC2`, which outcome is on record?
A: inactive

Q: `O=C(NC(=O)c1c(F)cccc1F)Nc1cc(Cl)c(OC(F)(F)C(F)F)c(Cl)c1` was tested. Which outcome did it give?
A: inactive

Q: `CCCCCCCCOC(=O)c1ccccc1C(=O)OCCCCCCCC` was tested. Which outcome did it give?
A: inactive

Q: Which outcome does the source give for `O=C(N[C@H]1CN2CCC1CC2)c1cc2ccoc2cn1` here?
A: inactive

Q: How did the outcome turn out when `CC(C)C(=O)OCC(C)(C)C(OC(=O)C(C)C)C(C)C` (stereo not given) was run?
A: inactive

Q: Which outcome does the source give for `CCSC(=O)N(CC)C1CCCCC1` here?
A: inactive

Q: For `c1cc2ccc3cccc4ccc(c1)c2c34`, which outcome is on record?
A: inactive

Q: For `Cc1cc(O)ccc1Cl`, which outcome is on record?
A: inactive

Q: How did the AC50 turn out when `Oc1c(Cl)c(Cl)c(Cl)c(Cl)c1Cl` was run?
A: 12.3 µM (active)

Q: `CCOCCOC(C)=O` was tested. Which outcome did it give?
A: inactive

Q: With `C=CC(=O)NCNC(=O)C=C` as the compound, how does the outcome read?
A: inactive

Q: `C[C@]12CCC(=O)C=C1CC[C@@H]1[C@@H]2CC[C@@]2(C)[C@H]1CC[C@]2(C)O` was tested. Which outcome did it give?
A: inactive

Q: How did the outcome turn out when `N#Cc1ccc(N(CC(N)=O)CC(F)(F)F)cc1C(F)(F)F` was run?
A: inactive

Q: With `O=S(=O)(O)C(F)(F)C(F)(F)C(F)(F)C(F)(F)C(F)(F)C(F)(F)F` as the compound, how does the outcome read?
A: inactive

Q: For `Cc1ccc(O)c(C)c1`, which outcome is on record?
A: inactive

Q: Which outcome does the source give for `ClC1=C(Cl)[C@]2(Cl)[C@@H]3[C@@H](Cl)[C@H]4O[C@H]4[C@@H]3C1(Cl)C2(Cl)Cl` here?
A: inactive

Q: For `COS(=O)(=O)OC`, which outcome is on record?
A: inactive

Q: `CCNc1nc(NC(C)C)nc(SC)n1` was tested. Which outcome did it give?
A: inactive

Q: With `Cc1ccccc1O` as the compound, how does the outcome read?
A: inactive

Q: With `O=NN(c1ccccc1)c1ccccc1` as the compound, how does the outcome read?
A: inactive

Q: For `CCC(C)c1cc([N+](=O)[O-])cc([N+](=O)[O-])c1O` (stereo not given), which AC50 is on record?
A: 4.14 µM (active)

Q: `Oc1ccc(C(c2ccc(O)cc2)(C(F)(F)F)C(F)(F)F)cc1` was tested. Which AC50 did it give?
A: 82.4 µM (active)

Q: With `CN(C)CCO` as the compound, how does the outcome read?
A: inactive

Q: `O=S(=O)(O)C(F)(F)C(F)(F)C(F)(F)C(F)(F)F` was tested. Which outcome did it give?
A: inactive

Q: How did the outcome turn out when `CCC(C)(c1ccc(O)cc1)c1ccc(O)cc1` was run?
A: inactive

Q: For `CN(C)c1nc(=O)n(C2CCCCC2)c(=O)n1C`, which outcome is on record?
A: inactive

Q: How did the AC50 turn out when `O=C(O)C(F)(F)C(F)(F)C(F)(F)C(F)(F)C(F)(F)C(F)(F)C(F)(F)C(F)(F)F` was run?
A: 67.1 µM (active)
